# BoNT-F LC inh: BoNT/F light chain protease inhibitors, primary screen, biochemical, flow cytometry, MLPCN library | inhibition, % at 10 µM | 360,000 tested, 0.22% active | Multiplex microsphere protease cleavage assay | Botulinum neurotoxin type F light chain protease (Clostridium botulinum); in the data active = inhibition above about 35%, passing the limit was not always enough; inconclusive = no clear call, values can overlap the other calls; note: plate controls were buffer without enzyme for full effect and enzyme alone for no effect
# Autofluor counter: compound fluorescence in toxin protease inhibitor counterscreen. fluorescence intensity (concentration not given with the values). compound autofluorescence counterscreen, microsphere flow cytometry; hits give high values. 360,000 tested, 3.1% active; in the data active = fluorescence intensity above about 16000; inconclusive = no clear call, values can overlap the other calls
# BoNT A protease: BoNT/A light chain protease inhibitors, primary screen, biochemical, flow cytometry, MLPCN library | Botulinum neurotoxin type A light chain protease (Clostridium botulinum A str. ATCC 3502) | 360,000 tested, 0.17% active | multiplex microsphere protease substrate cleavage | inhibition, % at 10 µM; note: plate controls were buffer without enzyme for full effect and enzyme alone for no effect
# Anthrax LF inh2: Bacillus anthracis LF protease inhibitors, primary screen, biochemical, multiplex microsphere, MLPCN library; Lethal factor (Bacillus anthracis), P15917; multiplex microsphere protease cleavage assay; inhibition, % at 10 µM; 360,000 tested, 0.12% active; AID 588501, 2011; note: plate controls were buffer without enzyme for full effect and enzyme alone for no effect
# Target sequence (P15917 whole entry, looked up): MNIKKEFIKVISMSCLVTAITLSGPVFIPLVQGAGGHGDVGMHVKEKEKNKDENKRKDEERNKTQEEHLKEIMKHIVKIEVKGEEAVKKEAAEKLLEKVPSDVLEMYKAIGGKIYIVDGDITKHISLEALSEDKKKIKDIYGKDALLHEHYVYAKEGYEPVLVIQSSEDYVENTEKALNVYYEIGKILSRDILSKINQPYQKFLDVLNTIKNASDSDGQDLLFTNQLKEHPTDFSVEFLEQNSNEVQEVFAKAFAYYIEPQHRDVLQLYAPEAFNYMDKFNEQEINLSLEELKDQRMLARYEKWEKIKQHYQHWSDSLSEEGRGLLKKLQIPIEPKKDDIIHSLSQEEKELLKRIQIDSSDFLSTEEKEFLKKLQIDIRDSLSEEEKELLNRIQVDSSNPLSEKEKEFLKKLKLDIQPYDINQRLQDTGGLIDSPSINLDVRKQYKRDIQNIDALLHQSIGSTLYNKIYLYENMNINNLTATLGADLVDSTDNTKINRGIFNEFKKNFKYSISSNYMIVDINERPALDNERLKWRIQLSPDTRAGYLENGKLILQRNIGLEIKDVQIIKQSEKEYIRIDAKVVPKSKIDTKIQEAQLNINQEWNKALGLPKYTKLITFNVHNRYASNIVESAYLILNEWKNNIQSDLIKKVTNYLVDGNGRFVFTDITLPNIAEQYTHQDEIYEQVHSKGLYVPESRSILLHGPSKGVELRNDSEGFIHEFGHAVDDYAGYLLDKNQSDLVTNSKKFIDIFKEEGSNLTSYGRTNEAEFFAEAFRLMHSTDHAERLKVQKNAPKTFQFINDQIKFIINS
# CCHFV vOTU inh: CCHFV vOTU protease inhibitors, primary screen, biochemical, Pep-AMC substrate, fluorescence; Crimean-Congo hemorrhagic fever virus L polyprotein viral ovarian tumor (vOTU) protease …; inhibition, % at 11.5 µM; 370,000 tested, 0.55% active; AID 651958, 2012; in the data active = inhibition above about 30%; note: 0% = vehicle wells with enzyme and 100% = no enzyme wells
# 3CLpro inhibitor: SARS-CoV 3CLpro protease inhibitors, primary screen, biochemical, quenched FRET; Replicase polyprotein 1ab (Severe acute respiratory syndrome coronavirus), P0C6X7; recombinant SARS-CoV 3CLpro, quenched FRET peptide cleavage; inhibition, % at 6 µM; 290,000 tested, 0.14% active; in the data active = inhibition above about 12%
# Numbers without * were called inactive; ? = inconclusive; . = not tested or not shown. Hits are enriched below; roughly 3.9% of the tested compounds scored in any of these assays. Cut-off read from the data, not from the text of the source, unless noted: active = inhibition above about 30%; inconclusive = no clear call, values can overlap the other calls; inactive = below that.
SMILES,BoNT-F LC inh,Autofluor counter,BoNT A protease,Anthrax LF inh2,CCHFV vOTU inh,3CLpro inhibitor
C=CCSc1nc(=O)n2cccc(C)c2n1,-2.6,21125*,-1.7,-5.5,-1.2,-6.5
CC1(C(=O)NC2CCCCCC2)CCC(=O)N1Cc1ccc2c(c1)OCO2 (stereo unspecified),-3.8,16292*,0.2,-5.9,-3.9,-10.8
CCOC(=O)[C@@]12CCCC=C1N(CCc1ccc(Cl)cc1)C(=O)[C@H]2CC(=O)N1CCCCC1,.,.,.,.,10.2,.
CNC(=O)[C@@H](NC(=O)[C@H](CC(C)C)[C@H](O)C(=O)NO)C(C)(C)C,.,.,.,.,2.3,.
Cc1[nH]c(=O)[nH]c(=O)c1NC(=O)c1cccs1,2.3,21903*,2.4,-5.8,1.1,-0.2
CCCCN1CC(C(=O)NCc2ccc(C)cc2)CC1=O (stereo unspecified),-0.6,18906*,1.4,-4.2,-10.6,-2.5
COc1ccc(CN2CCN(CC(=O)Nc3ccccc3C(=O)NC3CC3)CC2)cc1F,?,19106*,-67.8,-16.3,-5.7,.
COc1cc(CC2C(=O)N(C)C(=O)N(C)C2=O)ccc1OCc1ccccc1,12.1,10542,1.6,-0.5,-11.8,2.1
COc1ccc(C(=O)N(Cc2ccccc2)Cc2cc3cc4c(cc3[nH]c2=O)OCCO4)cc1,-4.9,22249*,-5.7,0.9,-11.4,6.4
CCOC(=O)N1CCN(C(=O)CN(Cc2ccccc2)S(C)(=O)=O)CC1,-5.3,11333,-0.8,0.8,4.6,-4.0
CCOC(=O)[C@@]12CN(C(=O)OC(C)(C)C)CC=C1N(Cc1ccc(OC)cc1)C(=O)[C@H]2CC(=O)NCc1ccc(C)o1,.,.,.,.,7.7,.
O=C(c1ccc(Oc2ccccc2)cc1)c1nc2c(n1O)CCCC2,-5.2,23776*,?,-1.0,22.2,-0.3
Cc1ccc(NC(=O)Cn2c(C)cc(C)c(C#N)c2=O)c(Cl)c1,-4.8,23456*,-4.1,-4.1,-19.6,-2.2
COCCCNC(=O)c1c(NC(=O)c2ccccc2Cl)n(Cc2ccccc2)c2nc3ccccc3nc12,10.5,18554*,?,12.2,-0.6,1.0
Cc1ccc(-n2nc3c(N4CCC(C(=O)NCc5ccccc5C)CC4)nnc(C)c3c2C)cc1,9.8,16178*,-3.8,0.9,.,-3.6
CCCC(=O)OCC(=O)Nc1ccc2[nH]c(=O)[nH]c2c1,1.3,4226,-0.3,-6.0,-9.5,-1.6
COc1cc(C(=O)c2ccccc2)c([N+](=O)[O-])cc1OC,4.1,6845,-1.4,2.7,-13.7,-1.0
Cc1cccc(Oc2coc3cc(OC(=O)c4cncc(Br)c4)ccc3c2=O)c1,1.3,2575,0.2,-2.3,-19.1,2.3
CC1(C)CC(C#N)(N2CCOCC2)CCO1 (stereo unspecified),1.5,19964*,?,0.9,-5.0,-2.4
COc1cc(Br)c(S(=O)(=O)Nc2c(C)n(C)n(-c3ccccc3)c2=O)cc1OC,-3.5,21059*,-1.3,2.2,-7.5,-7.0
CCc1ccc2[nH]c(=O)c(C(c3nnnn3CC3CCCO3)N3CCCc4ccccc43)cc2c1 (stereo unspecified),-10.1,5509,0.6,-4.0,-2.3,6.3
O=C(Nc1ccc2ncccc2c1)c1cc(-c2ccc(Cl)cc2)nc2ccccc12,.,.,.,.,-1.2,.
CC1(C)CC(=O)C(C(C#Cc2ccccc2)C2=C(O)CC(C)(C)CC2=O)=C(O)C1,-8.0,13101,-1.8,-3.2,12.0,-5.3
Cc1ccc(OCCC(=O)OCC(=O)N2CCN(S(=O)(=O)c3ccc(C)cc3)CC2)cc1,-127.2,26716*,-82.8,-19.5,4.7,.
NC(=O)c1nn(-c2ccccc2)c(=O)cc1O,-0.4,22915*,-0.3,0.2,10.7,1.8
SMILES,BoNT-F LC inh,Autofluor counter,BoNT A protease,Anthrax LF inh2,CCHFV vOTU inh,3CLpro inhibitor
COc1ccc(/C=C2\SC(=S)N(CCC(=O)Nc3ccc(C(=O)O)cc3)C2=O)cc1,?,3767,1.4,-4.0,2.6,1.3
CCOC(=O)c1c(C)[nH]c(C)c1C(=O)COC(=O)c1cccc(S(=O)(=O)N(CC)CC)c1,-3.9,3602,-0.5,-2.0,4.0,-5.8
CC(C)C[C@H](NC(=O)c1ccccn1)C(=O)N1CCC[C@H]1C(=O)NCc1ccccc1,.,.,.,.,3.1,.
O=C(CSc1ncccn1)Nc1ccccc1,2.0,20507*,?,2.8,-6.3,-6.6
CCSc1nnc(NC(=O)C2(C)Cc3ccccc3C(=O)O2)s1 (stereo unspecified),6.3,17590*,4.8,-11.5,-2.4,-2.2
CCOC(=O)[C@@]12CCC3=C1N(CCC3)C(=O)[C@H](CC(=O)N1CCSCC1)C2,.,.,.,.,-2.4,.
Cc1onc(-c2ccccc2)c1C(=O)NN=Cc1cc(Cl)cc(Cl)c1O,.,.,.,.,-14.0,.
CCOC(=O)c1ccccc1NC(=O)COC(=O)CSCC(=O)Nc1cc(C)on1,-0.4,6214,-2.9,2.8,-0.3,.
CC(C)CC(=O)CN1C(=O)C2(OCCO2)c2ccccc21,-0.9,23745*,-1.6,1.6,-1.7,-5.2
CSCC[C@H](NC(=O)OC(C)(C)C)c1nnc(SCC(N)=O)o1,1.0,2718,0.3,-1.3,-0.2,-3.1
O=c1c2ccccc2oc2nc(-c3ccco3)n(-c3ccccc3)c(=O)c12,4.0,1938,1.2,0.5,6.7,6.0
Cc1ccc(C(=O)Nc2ccc(Br)c(C(F)(F)F)c2)cc1,-4.4,16589*,-1.1,-1.3,13.4,9.5
CCOc1ccc(NC(=O)CSc2nnc(-c3ccncc3)n2CC2CCCO2)cc1 (stereo unspecified),-1.0,3671,0.2,-1.4,-3.8,-4.8
O=C(CSc1ncn(-c2ccccc2)n1)Nc1nc2ccccc2s1,2.2,22783*,1.7,-2.4,-4.0,-1.0
COc1ccc2c(c1)CCc1c(C(=O)N3CCOCC3)noc1-2,15.7,18054*,12.2,-18.3,-11.9,-6.7
COC(=O)C1CN(Cc2cn(Cc3ccc(OC)cc3)nn2)CCS(=O)(=O)N1Cc1ccc(C)cc1 (stereo unspecified),.,.,.,.,-3.3,.
CCOC(=O)Cc1csc(NC(=O)c2ccc(S(=O)(=O)N3CCCCC3)cc2)n1,1.4,22414*,?,2.2,4.8,2.8
CCSc1nc2c(sc3ccccc32)c(=O)n1C(C)C,0.0,23016*,0.8,-0.1,-3.4,2.3
COc1ccc(OC)c(S(=O)(=O)Nc2cccc3c(O)cccc23)c1,2.5,5763,0.3,-5.0,-6.5,.
N#CCc1ccc(OC[C@@H](O)CN2CCC(C(O)(c3ccccc3)c3ccccc3)CC2)cc1,.,.,.,.,-8.5,.
